Experiment [1] can be described thus: resazurin metabolic signal in HepG2 cells – cell-based, resazurin fluorescence, 24 h, PK04 Diversity Set, profiling panel (AID 1172). The following applies: HepG2 viability, higher = more signal. Background: Resazurin is reduced to fluorescent resorufin, in cell work by metabolically active cells.
A short description of experiment [2]: budding yeast growth changes without added modifier – OD600, strain BY4716, 24 h, basal condition, primary screen (AID 1173). The following applies: S. cerevisiae BY4716 growth, OD600, 24 h; higher = more signal, called active from +8 up or from −8 down.
A short description of experiment [3]: viability profiling in MM1S myeloma cells – cell-based, resazurin fluorescence, basal, 24 h, PK04 Diversity Set, profiling panel (AID 1174).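 Note: MM1S multiple myeloma cell line.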 The note with it: higher = more signal, called active from +8 up or from −8 down.
Experiment [4] addresses Dihydroorotate dehydrogenase (quinone), mitochondrial (Plasmodium falciparum (isolate 3D7)) (UniProt Q08210). The experiment can be described thus: inhibition of P. falciparum DHODH – biochemical, C-terminal His tag, absorbance 600 nm, primary screen (AID 1175).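 Note: recombinant parasite enzyme with a five histidine tag at its C terminus.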 The following applies: PfDHODH enzyme, DCIP absorbance 600 nm; higher = more signal, called active from +8 up or from −8 down.

The nature of experiment [5]: inhibition of PAO1 biofilm formation – strain PAO1, LB-PBS medium, absorbance 600 nm, primary screen (AID 1176). The note with it: P. aeruginosa PAO1 growth/biofilm, A600, 12 h; higher = more signal.
Experiment [6] is described as follows: growth modulation of vineyard yeast isolate – strain RM11-1a, OD600, basal, 24 h, primary screen (AID 1177).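 Note: cultures grown under basal conditions with no added stressor.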 The note with it: S. cerevisiae RM11-1a growth, OD600, 24 h; higher = more signal, called active from +8 up or from −8 down.
Experiment [7] in a line: growth of efflux-deficient E. coli DRC39 – strain DRC39, OD650, 24 h, E. coli filamentation inducers, primary screen (AID 1178).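 Note: growth measured as culture turbidity by optical density at 650 nm.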 The note with it: E. coli DRC39 acrAB, higher = more signal, called active from +8 up or from −8 down.
Experiment [8] is described as follows: growth of efflux-deficient E. coli DRC39 – strain DRC39, OD650, 48 h, E. coli filamentation inducers, primary screen (AID 1179).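 Note: screen aims at cell division blockers that make cells filament.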 The note with it: E. coli DRC39 delta-acrAB growth, higher = more signal, called active from +8 up or from −8 down.
Experiment [9] can be described thus: viability profiling in RPMI8226 myeloma cells – cell-based, resazurin fluorescence, basal, 24 h, PK04 Diversity Set, profiling panel (AID 1180).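 Note: RPMI8826 multiple myeloma cell line at 5000 cells per well.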 The following applies: higher = more signal.
Experiment [10] concerns the target E3 ubiquitin-protein ligase XIAP (Homo sapiens) (UniProt P98170). The experiment can be described thus: small molecules binding XIAP protein – biophysical, small-molecule microarray, fluorescence 635 nm, primary screen (AID 1181).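 Note: score merges 667 nm emission and signal to noise over triplicate slides.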 The note with it: higher = more signal.
The test system of experiment [11] is XIP peptide (Xip251-270) binding. Nature of the experiment: XIP fragment 251-270 binding compounds – biochemical, small-molecule microarray, fluorescence 635/667 nm, 0.1 µg/mL protein, primary screen (AID 1182). The following applies: fluorescent protein binding, 635 nm, higher = more signal, called active from +8 up or from −8 down.
The subject of a further experiment is XIP peptide (Xip251-270). Nature of the experiment: compounds binding XIP fragment 251-270 – biochemical, small-molecule microarray, fluorescence 635/667 nm, 0.5 µg/mL protein, primary screen (AID 1183). The following applies: fluorescence 635 nm, higher = more signal.
Experiment [12] in a line: blood-stage malaria parasite viability loss – strain 3D7, DAPI fluorescence, 100 nL, primary screen (AID 1184).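 Note: parasites grown inside human red blood cells in medium with human serum.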 The note with it: P. falciparum 3D7 growth, 3 d, higher = more signal.
For experiment [13], the target named is Homeobox protein Hox-A13 (Mus musculus) (UniProt Q62424). The experiment can be described thus: disruptors of Hoxa13 oligonucleotide interaction – biochemical, fluorescence polarization, labeled oligonucleotide, primary screen (AID 1185). The note with it: Hoxa13:DNA binding, 15 min, higher = more signal, called active from +8 up or from −8 down. (Polarisation of emitted light reports the rotation of a fluorescent probe.)
Homeobox protein Hox-A13 (Mus musculus), sequence (Q62424 whole entry, looked up): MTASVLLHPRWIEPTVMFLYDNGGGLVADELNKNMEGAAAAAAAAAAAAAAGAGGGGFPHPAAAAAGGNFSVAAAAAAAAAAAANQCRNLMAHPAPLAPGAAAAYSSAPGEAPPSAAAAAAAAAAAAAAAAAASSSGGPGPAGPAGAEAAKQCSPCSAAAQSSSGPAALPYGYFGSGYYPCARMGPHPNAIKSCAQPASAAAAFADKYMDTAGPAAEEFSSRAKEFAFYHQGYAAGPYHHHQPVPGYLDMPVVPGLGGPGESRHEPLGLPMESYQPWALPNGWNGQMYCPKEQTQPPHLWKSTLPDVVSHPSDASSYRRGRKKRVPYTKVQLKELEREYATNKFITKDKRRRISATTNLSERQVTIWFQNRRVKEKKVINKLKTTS

Experiment [14] in a line: blockers of DNA damage checkpoint Chk1 activation – imaging, HeLa, hydroxyurea, phospho-Chk1 antibody, percent positive cells, primary screen (AID 1186). The following applies: hydroxyurea-induced phospho-Chk1 immunofluorescence imaging, higher = more signal.
Experiment [15] in a line: blockers of DNA damage checkpoint Chk1 activation – imaging, HeLa, hydroxyurea, phospho-Chk1 nuclear intensity, primary screen (AID 1187). The note with it: hydroxyurea-induced phospho-Chk1 immunofluorescence imaging, higher = more signal.

Each structure is given as a SMILES string. The source made the active and inactive calls. Unless noted, the rule behind the calls is not given here.

E3 ubiquitin-protein ligase XIAP (Homo sapiens), sequence (P98170 whole entry, looked up, the tested form may be a part): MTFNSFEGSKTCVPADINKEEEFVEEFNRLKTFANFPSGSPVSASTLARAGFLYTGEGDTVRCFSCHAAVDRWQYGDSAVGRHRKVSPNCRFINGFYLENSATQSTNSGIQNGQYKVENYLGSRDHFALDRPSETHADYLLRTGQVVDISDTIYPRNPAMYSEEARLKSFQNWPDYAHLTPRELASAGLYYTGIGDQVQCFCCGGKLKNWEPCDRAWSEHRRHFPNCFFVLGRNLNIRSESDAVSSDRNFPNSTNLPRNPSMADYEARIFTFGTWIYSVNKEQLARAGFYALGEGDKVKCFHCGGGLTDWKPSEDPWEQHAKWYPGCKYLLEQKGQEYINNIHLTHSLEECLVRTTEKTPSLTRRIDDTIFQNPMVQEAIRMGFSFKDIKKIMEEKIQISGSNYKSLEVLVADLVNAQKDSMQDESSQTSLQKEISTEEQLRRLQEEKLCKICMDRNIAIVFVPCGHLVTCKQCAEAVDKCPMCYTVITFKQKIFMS
Dihydroorotate dehydrogenase (quinone), mitochondrial (Plasmodium falciparum (isolate 3D7)), sequence (Q08210 whole entry, looked up): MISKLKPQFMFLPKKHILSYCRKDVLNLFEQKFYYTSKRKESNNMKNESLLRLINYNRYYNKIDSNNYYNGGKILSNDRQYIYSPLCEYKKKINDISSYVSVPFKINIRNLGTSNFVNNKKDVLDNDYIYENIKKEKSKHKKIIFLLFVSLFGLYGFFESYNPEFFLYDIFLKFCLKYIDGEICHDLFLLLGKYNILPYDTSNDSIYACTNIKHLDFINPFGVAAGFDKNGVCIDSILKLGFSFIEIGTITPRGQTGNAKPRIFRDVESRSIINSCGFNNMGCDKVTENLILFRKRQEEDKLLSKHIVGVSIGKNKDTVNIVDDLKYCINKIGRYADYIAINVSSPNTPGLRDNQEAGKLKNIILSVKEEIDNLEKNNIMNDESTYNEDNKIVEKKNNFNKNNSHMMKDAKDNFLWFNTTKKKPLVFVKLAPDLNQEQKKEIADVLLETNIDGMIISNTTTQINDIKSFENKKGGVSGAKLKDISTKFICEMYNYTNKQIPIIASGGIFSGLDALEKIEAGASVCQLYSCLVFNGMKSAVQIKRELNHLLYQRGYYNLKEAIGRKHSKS

With `Cc1cccc([C@H]2C[C@H]3C(Br)=C[C@@H]2C(=O)[C@]32CO2)c1`, the z-score in [1] is -0.536; in experiment [2], -12.1 (active); in experiment [3], -0.423 (inactive); in experiment [5], 0.142 (inactive); in experiment [6] it was 0.622 (inactive); in experiment [7], 0.906 (inactive). Also, the z-score in experiment [8] is -0.0628 (inactive); in experiment [9], -0.332; in experiment [12] it was -0.528; in experiment [13] it was -1.65 (inactive); in experiment [14] it was 0.139 (inactive); in experiment [15], -0.0027 (inactive). For the same compound, the composite z-score in experiment [4] is 0.288 (inactive); in experiment [10], 0.172; in experiment [11] it was -0.409 (inactive); with XIP peptide (Xip251-270), -0.848.
For the compound `COCC(=C=CC[C@H](O)c1cccc(OCCO)c1)C[C@H](O)COCc1ccccc1`, the z-score is -0.136 in experiment [1]; -1.76 (inactive) in experiment [2]; -0.0529 (inactive) in experiment [3]; 0.838 (inactive) in [5]; -0.496 (inactive) in experiment [6]; -0.0164 (inactive) in experiment [7]. Moreover, the z-score was 0.0211 (inactive) in experiment [8]; 0.0473 in [9]; -1.88 in [12]; -3.95 (inactive) in [13]; -0.0978 (inactive) in [14]; 0.443 (inactive) in experiment [15]. The composite z-score in [4] is -1.65 (inactive); in [10] it was 0.0736; in experiment [11], 0.196 (inactive); in the experiment with XIP peptide (Xip251-270), -0.524.
In the case of `CCCCC(=C=CC[C@H](O)c1ccc(OCCO)cc1)C[C@H](O)COCc1ccccc1`, the z-score in experiment [1] was -0.0002; in [2] it was -1.36 (inactive); in [3], 0.0233 (inactive); in experiment [5], 0.0964 (inactive); in [6], 0.556 (inactive); in experiment [7] it was 1.05 (inactive). Also, the z-score is 0.529 (inactive) in experiment [8]; 0.676 in experiment [9]; -1.44 in experiment [12]; -4.21 (inactive) in [13]; -0.122 (inactive) in experiment [14]; -0.0784 (inactive) in experiment [15]. Also, the composite z-score is -0.624 (inactive) in experiment [4], 0.0122 in [10], 0.9 (inactive) in experiment [11] and 0.1 with XIP peptide (Xip251-270).
Regarding `O=C1O[C@H](c2ccccc2)[C@H](c2ccccc2)N2[C@H]1[C@@H](C(=O)N1CCCCCCC1)[C@]1(C(=O)Nc3ccc(C#CC4(O)CCCCCC4)cc31)[C@H]2c1ccc(O)cc1`, the z-score was 0.114 in experiment [1]; -0.101 (inactive) in [2]; -0.5 (inactive) in experiment [3]; 0.875 (inactive) in [5]; 0.74 (inactive) in experiment [6]; 0.799 (inactive) in [7]. Also, the z-score in experiment [8] was 0.163 (inactive); in experiment [9], 0.295; in experiment [12], -0.372; in experiment [13], 1.68 (inactive); in [14] it was -0.216 (inactive); in [15], -1.07 (inactive). For the same compound, the composite z-score is 0.0579 (inactive) in [4], 0.322 in [10], 1.81 (inactive) in experiment [11] and 0.466 with XIP peptide (Xip251-270).
Take `COCCOC(=O)N1C(=O)[C@@]2(c3cc(C#CC4(O)CCCCCC4)ccc31)[C@H](C(=O)N1CCN(c3ncccn3)CC1)[C@H]1C(=O)O[C@H](c3ccccc3)[C@H](c3ccccc3)N1[C@@H]2c1ccccc1OCCO`: the z-score in experiment [1] is 0.212; in experiment [2], 2.67 (inactive); in experiment [3], -0.194 (inactive); in [5] it was 2.12 (inactive); in [6] it was 3.05 (inactive); in experiment [7], -0.322 (inactive). Moreover, the z-score in [8] is -0.473 (inactive); in experiment [9] it was 0.177; in experiment [12] it was -2.07; in experiment [13], -0.77 (inactive); in experiment [14], -0.0411 (inactive); in experiment [15], 0.0349 (inactive). For the same compound, the composite z-score in experiment [4] was 0.97 (inactive); in [10] it was -0.068; in experiment [11], 1.01 (inactive); with XIP peptide (Xip251-270), 0.61.
Regarding `COC(=O)C(CC#Cc1ccc2c(c1)[C@]1(C(=O)N2)[C@H](c2ccc(OCCO)cc2)N2[C@H](c3ccccc3)[C@H](c3ccccc3)OC(=O)[C@H]2[C@@H]1C(=O)N1CCN(c2ncccn2)CC1)C(=O)OC`, the z-score in experiment [1] is -0.175; in experiment [2] it was 1.96 (inactive); in experiment [3] it was -0.382 (inactive); in [5], 3.09 (inactive); in experiment [6] it was 1.79 (inactive); in experiment [7], 0.452 (inactive). The z-score in [8] is 0.152 (inactive); in experiment [9], -2.63; in experiment [12], -2.2; in experiment [13] it was 0.338 (inactive); in experiment [14], -0.0604 (inactive); in [15] it was -0.282 (inactive). Besides, the composite z-score in experiment [4] is -6.39 (inactive); in experiment [10] it was 0.0651; in experiment [11], 0.398 (inactive); in the experiment on XIP peptide (Xip251-270), 0.775.
On to `CC=CC(O)C1C=CC2C(=O)NC(=O)C2N1Nc1ccccn1` (stereo not drawn), for which the z-score in experiment [1] is -1.45; in experiment [2], 0.866 (inactive); in experiment [3], -0.949 (inactive); in experiment [5], 0.667 (inactive); in experiment [6], 1.83 (inactive); in experiment [7] it was -0.837 (inactive). In addition, the z-score in experiment [8] is 0.272 (inactive); in experiment [9], -0.349; in experiment [12], -0.0521; in experiment [13], -1.1 (inactive); in experiment [14], 0.517 (inactive); in experiment [15], 0.359 (inactive). Besides, the composite z-score is 0.434 (inactive) in experiment [4], -0.031 in [10], 2.39 (inactive) in [11] and 0.684 in the experiment on XIP peptide (Xip251-270).
As for `COCCCNC(=O)[C@@]1(Sc2ccc(C)cc2)CC(=O)N(C(C)C)[C@@H]1c1ccc(CO)cc1I`, the z-score in experiment [1] was -0.312; in experiment [2] it was -3.22 (inactive); in experiment [3] it was -2.35 (inactive); in experiment [5] it was 0.394 (inactive); in experiment [6], -1.82 (inactive); in experiment [7], 0.0841 (inactive). Besides, the z-score is -0.0194 (inactive) in [8]; -1.97 in [9]; -1.63 in experiment [12]; -4.13 (inactive) in experiment [13]; 0.121 (inactive) in [14]; 0.579 (inactive) in experiment [15]. For the same compound, the composite z-score in experiment [4] was -0.642 (inactive); in experiment [10] it was -0.37; in experiment [11], 0.287 (inactive); with XIP peptide (Xip251-270) it was 0.609.

Values taken from PubChem BioAssay.
